# Values joined by “and” are separate entries in the source; they are usually repeats but may differ in a detail not shown here. Identical values can stand only once. A number with no mark means an inactive call. Inconclusive results are not listed. Active and inactive are the calls of the source. Unless noted, calls come from the whole dose curve; as a rule, active = well fitted curve in the direction sought with a large enough effect; inconclusive = small, poorly fitted or top-dose-only effect, or another doubt; inactive = no such curve, though single readings can be large; an effect the other way counts as inactive or inconclusive.
# Key:
# [1] = Cell Viability - BJ (AID 421; calls by dose curve;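 note: potency is the fitted concentration of half-maximal effect; cells exposed to compound for 40 hours at 37 °C before readout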); details: BJ fibroblast viability, qHTS
# Procedure, shortened: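 Cytotoxicity as drop in intracellular ATP (CellTiter-Glo, 20 min RT) after 40 hr compound exposure of BJ fibroblasts at 37 °C. Titrations scaled between DMSO and 100 uM tamoxifen, Hill-fitted for AC50.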
# [2] = Cell Viability - HepG2 (AID 433; calls by dose curve;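 note: potency is the fitted concentration of half-maximal effect; potency for ATP loss meaning cytotoxicity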); details: qHTS
# Procedure, shortened: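 Cytotoxicity is scored as loss of intracellular ATP in HepG2 cells exposed to compounds for 40 h. Concentration-response curves, normalized to DMSO and 100 uM tamoxifen, give AC50 values.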
# [3] = Cell Viability - MRC5 (AID 434; calls by dose curve;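 note: potency is the fitted concentration of half-maximal effect; potency reflects cytotoxicity seen as loss of intracellular ATP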); details: MRC5 lung fibroblast viability, qHTS
# Procedure, shortened: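 ATP luminescence read-out (CellTiter-Glo, 20 min RT) after 40 hr, 37 °C compound exposure of 1500 MRC5 cells/well. Data normalized to DMSO (basal) and 100 uM tamoxifen (100% inhibition); AC50 from standard Hill equation.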
# [4] = Cell Viability - SK-N-SH (AID 435; calls by dose curve;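 note: potency is the fitted concentration of half-maximal effect; compound exposure lasted 40 h at 37 °C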); details: SK-N-SH neuroblastoma cell viability qHTS
# Procedure, shortened: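 Cells seeded at 1500 per well and incubated 5 hr at 37 °C. Compound added, then 40 hr at 37 °C. CellTiter-Glo added, 20 min at room temperature, luminescence read.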
# [5] = Cell Viability - N2a (AID 540);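 note: cells exposed to compound for 40 h at 37 °C; plate controls were DMSO alone for no effect and tamoxifen control for full effect; nearly all actives have a fitted effect of over 45% in size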
# Procedure, shortened: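 Cytotoxicity was scored as loss of cellular ATP in N2a cells, a mouse neuroblastoma line. Compounds are applied in a qHTS concentration series for 40 hr at 37 °C.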
# [6] = Cell Viability - NIH 3T3 (AID 541); details: NIH 3T3 cell viability, qHTS; activity change, negative = cytotoxicity: at 92.2 µM (top of the series);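 note: plate controls were DMSO alone for no effect and tamoxifen positive control for full effect; nearly all actives have a fitted effect of over 25% in size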
# Procedure, shortened: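 Cells seeded at 1000/well, rested 5 hr at 37 °C, then dosed and incubated 40 hr at 37 °C. CellTiter-Glo added, 20 min room temperature, luminescence read. AC50 by Hill fit.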
# [7] = Cell Viability - HUV-EC-C (AID 542); note: % is set by controls: 0 for no effect and ±100 for the full control effect; nearly all actives have a fitted effect of over 35% in size
# Procedure, shortened: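 Cells were seeded at 1000 per well and incubated 5 hr at 37 °C before compound addition. After 40 hr at 37 °C, CellTiter-Glo reagent was added for 20 min and luminescence read. AC50 values came from Hill-equation modelling.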
# [8] = Cell Viability - H-4-II-E (AID 543); note: % is set by controls: 0 for no effect and ±100 for the full control effect; nearly all actives have a fitted effect of over 35% in size
# Procedure, shortened: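 Cells seeded at 1500 per well and rested 5 hr; compounds added; 40 hr incubation at 37 °C; CellTiter-Glo added, 20 min at room temperature; luminescence read. Hill-equation fits gave AC50.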
# [9] = Cell Viability - SH-SY5Y (AID 544); details: SH-SY5Y neuroblastoma cell viability; viability change, negative = cytotoxic: at 92.2 µM (top of the series);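 note: 0% = DMSO alone and -100% = 100 µM tamoxifen; nearly all actives have a fitted effect of over 55% in size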
# Procedure, shortened: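 Cells were plated at 1500 per well and allowed 5 hr at 37 °C. Compounds were added across a concentration range and incubated 40 hr at 37 °C. CellTiter-Glo was added for 20 min at room temperature before luminescence reading.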
# [10] = Cell Viability - Mesenchymal (AID 546);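 note: cells exposed to compound for 40 hours before reading; 0% = DMSO only and -100% = 100 µM tamoxifen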
# Procedure, shortened: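 Human renal mesenchymal cells (glomerulus-derived), 1000 cells/well, 5 hr 37 °C pre-incubation; compound 40 hr, 37 °C; CellTiter-Glo, 20 min RT; luminescence; AC50 via Hill equation.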
# [11] = Cellular Toxicity (caspase-3) HepG2 (AID 654);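 note: cells exposed to compound for 16 hours before reading; 0% = DMSO alone and 100% = caspase signal from 100 µM tamoxifen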
# Procedure, shortened: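 Caspase 3/7 activation in HepG2 is measured as rising luminescence after a 16 hr treatment at 37 °C. Values are scaled between DMSO basal and 100 uM tamoxifen, and AC50 is fitted with the Hill equation.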
# [12] = AP1 Signaling Pathway (AID 357; active = well fitted curve in either direction with a large enough effect, not every such curve was filed as active;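 note: ME-180 reporter cells stimulated with EGF at its EC50 level; % is set by controls: 0 for no effect and ±100 for the full control effect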)
# Procedure, shortened: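 Read-out was the 460nm/530nm emission ratio (excitation 405nm) after CCF4 loading for 2.5 hours at room temperature. Cells carried an AP-1-driven beta-lactamase reporter, were stimulated with EC50 EGF plus compound for 5 hours, and AC50 values came from titrations.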
# [13] = NFAT Signaling Pathway (AID 444; active = well fitted curve in either direction with a large enough effect, not every such curve was filed as active;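 note: carbachol stimulus at about its EC50 of 1 µM final; % is set by controls: 0 for no effect and ±100 for the full control effect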); details: Jurkat NFAT-bla M1, carbachol, beta-lactamase ratio, 5 h; at 17.2 µM (top of the series) unless noted
# Procedure, shortened: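 Jurkat cells with NFAT-driven β-lactamase reporter and co-expressed M1 receptor, stimulated with carbachol (final 1 uM, ~EC50), compound titration, 5 h at 37 °C. CCF4 loaded 1 h at RT; 460/530 nm ratio gave %activity and AC50.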
# [14] = Stat Signaling Pathway (AID 446; active = well fitted curve in either direction with a large enough effect, not every such curve was filed as active;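 note: ME-180 cervical cancer cells given 40 pM IL-6 alongside compound; SIE-controlled beta-lactamase reporter measured as 460/530 nm FRET emission ratio; % is set by controls: 0 for no effect and ±100 for the full control effect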)
# Procedure, shortened: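 FRET read-out (405 nm excitation, 460/530 nm emission) of a beta-lactamase reporter under a STAT-inducible element in ME-180 cervical carcinoma cells. Cells with compound receive 40 pM IL-6 for 5 h. Values are normalised to AC90 stimulation and AC90 JAK-inhibitor controls.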
# [15] = molecular target: Glucocorticoid receptor (Homo sapiens) (UniProt P04150); experiment: GR-GFP Redistribution (AID 450;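 active = compounds whose dose series gives a full or clear partial fitted curve of increased nuclear translocation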; note: potency is the fitted concentration of half-maximal effect); details: U2OS GR-GFP nuclear translocation, laser cytometry, 2 h
# [16] = molecular target: Glucocorticoid receptor (Homo sapiens) (UniProt P04150); experiment: GR-EFC Redistribution (AID 451; calls by dose curve; note: potency is the fitted concentration of half-maximal effect); details: CHO-K1 GR-EFC translocation, beta-gal luminescence, 2 h
# Procedure, shortened: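 CHO-K1 cells expressing nuclear EA and GR-ED fragments of b-gal; compounds titrated up to 46 uM final, 2 h at 37 C. GR nuclear translocation read as complemented b-gal luminescence after 1 h RT detection.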
# [17] = Cell Viability - Jurkat (AID 426;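 active = dose-dependent loss of cell ATP signal giving a full or clear fitted curve, ranked by lower potency value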;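 note: potency is the fitted concentration of half-maximal effect; cells exposed to compound for 40 hours at 37 °C before ATP read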); details: qHTS
# Procedure, shortened: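 Cells of the human T-cell leukemia line Jurkat (E6-1) are seeded at 5000 per well, treated with compound across a concentration range for 40 hours at 37 °C, then lysed with CellTiter-Glo; luminescence reports ATP.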
# [18] = molecular target: Mitogen-activated protein kinase 10 (Mus musculus) (UniProt Q61831); experiment: JNK3 AlphaScreen Assay (AID 530; active = well fitted curve in either direction with a large enough effect, not every such curve was filed as active;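 note: kinase came from lysate of stimulated human HepG2 cells; signal reports phosphorylation of biotinylated GST-cJun 1-79 at Ser73 with 10 µM ATP; % is set by controls: 0 for no effect and ±100 for the full control effect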)
# Procedure, shortened: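 Activity was read by AlphaScreen after JNK3-containing HepG2 lysate (cytokine pre-activated) phosphorylated biotinylated GST-cJun with 10 uM ATP at room temperature. Phospho-Ser73 cJun antibody with Protein-A acceptor beads provided detection.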
# [19] = molecular target: Cytochrome P450 1A2 (Homo sapiens) (UniProt P05177); experiment: p450-cyp1a2 (AID 410; calls by dose curve; note: potency is the fitted concentration of half-maximal effect;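 for activity change, negative = inhibition: -100% = full effect of reference inhibitor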)
# Procedure, shortened: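 O-Demethylation of luciferin 6' methyl ether by human CYP1A2 is monitored as luciferase luminescence. Substrate sits at Km (100uM); enzyme is 20nM. Values are scaled to 57 uM furafylline as maximal inhibition.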
# Glucocorticoid receptor (Homo sapiens), sequence (P04150 whole entry, looked up, the tested form may be a part): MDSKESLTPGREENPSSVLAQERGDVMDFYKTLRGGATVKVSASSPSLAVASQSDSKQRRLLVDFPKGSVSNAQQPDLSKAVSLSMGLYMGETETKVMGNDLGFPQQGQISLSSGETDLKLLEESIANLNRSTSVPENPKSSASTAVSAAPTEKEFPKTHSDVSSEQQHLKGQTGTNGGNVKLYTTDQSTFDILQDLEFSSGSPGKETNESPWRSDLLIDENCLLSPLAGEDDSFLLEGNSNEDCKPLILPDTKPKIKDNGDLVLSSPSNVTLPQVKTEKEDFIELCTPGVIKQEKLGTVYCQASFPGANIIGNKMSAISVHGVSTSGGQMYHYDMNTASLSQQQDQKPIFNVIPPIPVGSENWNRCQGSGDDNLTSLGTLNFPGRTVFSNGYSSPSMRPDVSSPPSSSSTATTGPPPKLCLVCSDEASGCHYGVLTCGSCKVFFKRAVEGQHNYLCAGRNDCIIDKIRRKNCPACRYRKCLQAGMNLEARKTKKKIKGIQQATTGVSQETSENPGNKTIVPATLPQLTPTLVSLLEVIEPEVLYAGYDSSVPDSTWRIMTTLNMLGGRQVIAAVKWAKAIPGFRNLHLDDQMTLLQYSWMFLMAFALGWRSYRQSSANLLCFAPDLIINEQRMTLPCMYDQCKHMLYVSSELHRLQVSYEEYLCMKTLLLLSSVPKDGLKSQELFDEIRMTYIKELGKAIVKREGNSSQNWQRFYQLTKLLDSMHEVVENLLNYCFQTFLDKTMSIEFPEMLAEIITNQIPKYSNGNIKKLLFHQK
# Cytochrome P450 1A2 (Homo sapiens), sequence (P05177 whole entry, looked up): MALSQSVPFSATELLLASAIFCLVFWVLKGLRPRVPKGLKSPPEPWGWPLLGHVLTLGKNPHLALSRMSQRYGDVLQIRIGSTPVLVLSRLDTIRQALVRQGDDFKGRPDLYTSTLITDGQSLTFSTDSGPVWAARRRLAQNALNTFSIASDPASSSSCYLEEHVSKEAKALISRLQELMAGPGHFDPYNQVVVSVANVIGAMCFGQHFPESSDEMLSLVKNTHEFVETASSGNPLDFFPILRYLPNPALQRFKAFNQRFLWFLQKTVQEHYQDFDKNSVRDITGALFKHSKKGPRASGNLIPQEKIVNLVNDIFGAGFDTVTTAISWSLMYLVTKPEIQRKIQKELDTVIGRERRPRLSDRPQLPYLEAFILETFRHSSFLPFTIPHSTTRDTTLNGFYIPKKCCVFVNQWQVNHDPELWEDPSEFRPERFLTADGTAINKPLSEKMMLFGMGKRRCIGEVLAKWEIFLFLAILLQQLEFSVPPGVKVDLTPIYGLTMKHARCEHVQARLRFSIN
smiles,measurement,setting,value
O=C(O)c1ccc(S(=O)(=O)N(Cl)Cl)cc1,Potency,[1],> 92 µM
same,Potency,[2],> 92 µM
same,Potency,[3],> 92 µM
same,Potency,[4],> 92 µM
same,Potency,[5],inactive
same,"activity change, negative = cytotoxicity",[6],-11.9%
same,outcome,[7],inactive
same,Potency,[8],inactive
same,"viability change, negative = cytotoxic",[9],-7.18%
same,outcome,[10],inactive
same,outcome,[11],inactive
CCN(CC)CCNC(=O)COc1ccc(OC)cc1,outcome,[12],inactive
same,"activity change, negative = inhibition",[13],-21.8%
same,outcome,[14],inactive
same,Potency,[15],> 20.6 µM
same,Potency,[16],> 20.6 µM
COc1cc(C)nc(-n2nc(C)cc2OC)n1,outcome,[12],inactive
same,"activity change, negative = inhibition",[13],-6.98%
same,Potency,[15],> 20.6 µM
same,Potency,[16],> 20.6 µM
C/C=C/c1ccc(O)c(OC)c1,Potency,[1],> 92 µM
same,Potency,[17],> 92 µM
same,Potency,[2],> 92 µM
same,Potency,[3],> 92 µM
same,Potency,[4],> 92 µM
same,Potency,[5],inactive
same,"activity change, negative = cytotoxicity",[6],-17%
same,outcome,[7],inactive
same,Potency,[8],inactive
same,"viability change, negative = cytotoxic",[9],1.26%
same,outcome,[10],inactive
same,outcome,[11],inactive
COc1cc(NS(=O)(=O)c2ccc(N)cc2)ncn1,outcome,[12],inactive
same,"activity change, negative = inhibition",[13],-5.57% and -24.6% and -2.19%
same,Potency,[15],> 20.6 µM
same,Potency,[16],> 20.6 µM
same,Potency,[18],inactive
CNCCc1ccccn1,Potency,[19],inactive
same,"activity change, negative = inhibition",[13],-6.53%
same,Potency,[15],> 20.6 µM
same,Potency,[16],> 20.6 µM
COc1ccccc1N1CCN(CCCCNC(=O)c2ccc(-c3ccc(C(C)=O)cc3)cc2)CC1,Potency,[19],25.1 µM (active)
same,Potency,[15],> 46 µM
same,Potency,[16],> 46 µM
c1ccc(CC2=NCCN2)cc1,outcome,[12],inactive
same,"activity change, negative = inhibition",[13],-12.4%
same,Potency,[18],inactive
CNCCCCOc1ccccc1Cc1ccccc1,Potency,[15],> 46 µM
same,Potency,[16],> 46 µM
same,Potency,[18],inactive
CN1CCC(OC(c2ccccc2)c2ccccc2)CC1,outcome,[12],inactive
same,Potency,[16],> 20.6 µM
CC[C@H](c1ccc(O)cc1)[C@@H](CC)c1ccc(O)cc1,Potency,[19],12.6 µM (active)
same,Potency,[15],> 20.6 µM
same,Potency,[16],> 20.6 µM
NCCNc1cccc2ccccc12,Potency,[1],> 92 µM
same,Potency,[2],> 92 µM
same,Potency,[3],> 92 µM
same,Potency,[4],> 92 µM
same,Potency,[5],inactive
same,"activity change, negative = cytotoxicity",[6],-24.9%
same,outcome,[7],inactive
same,outcome,[10],inactive
same,outcome,[11],inactive
COc1ccc(C(=O)c2ccccc2O)c(O)c1,outcome,[12],inactive
same,"activity change, negative = inhibition",[13],-15.7%
same,Potency,[15],> 20.6 µM
same,Potency,[16],> 20.6 µM
CC(=O)OC[C@H]1O[C@@H](n2ncc(=O)[nH]c2=O)[C@H](OC(C)=O)[C@@H]1OC(C)=O,outcome,[12],inactive
same,"activity change, negative = inhibition",[13],-22.9%
same,Potency,[15],> 20.6 µM
O=C(O)CCC(=O)Nc1ccc(S(=O)(=O)Nc2nccs2)cc1,outcome,[12],inactive
same,"activity change, negative = inhibition",[13],4.24% and -25.1%
same,outcome,[14],inactive
same,Potency,[15],> 20.6 µM
same,Potency,[16],> 20.6 µM
OC[C@H]1O[C@@H]2O[C@H]3[C@H](O)[C@@H](O)[C@@H](O[C@H]4[C@H](O)[C@@H](O)[C@@H](O[C@H]5[C@H](O)[C@@H](O)[C@@H](O[C@H]6[C@H](O)[C@@H](O)[C@@H](O[C@H]7[C@H](O)[C@@H](O)[C@@H](O[C@H]8[C@H](O)[C@@H](O)[C@@H](O[C@H]1[C@H](O)[C@H]2O)O[C@@H]8CO)O[C@@H]7CO)O[C@@H]6CO)O[C@@H]5CO)O[C@@H]4CO)O[C@@H]3CO,Potency,[1],> 92 µM
same,Potency,[17],> 92 µM
same,Potency,[2],> 92 µM
same,Potency,[3],> 92 µM
same,Potency,[4],> 92 µM
same,Potency,[5],inactive
same,"activity change, negative = cytotoxicity",[6],5.27%
same,outcome,[7],inactive
same,Potency,[8],inactive
same,"viability change, negative = cytotoxic",[9],-6.32%
same,outcome,[10],inactive
same,outcome,[11],inactive
CCCCCCCCNC(C)C(O)c1ccc(SC(C)C)cc1 (configuration not stated),outcome,[12],inactive
same,Potency,[15],> 20.6 µM
CCOc1ccccc1C(N)=O,Potency,[1],> 92 µM
same,Potency,[17],> 92 µM
same,Potency,[2],> 92 µM
same,Potency,[3],> 92 µM
same,Potency,[4],> 92 µM
same,Potency,[5],inactive
same,"activity change, negative = cytotoxicity",[6],2.98%
same,outcome,[7],inactive
same,Potency,[8],inactive
same,"viability change, negative = cytotoxic",[9],-2.76%
same,outcome,[10],inactive
same,outcome,[11],inactive

# From PubChem BioAssay (NCATS)
